Experimental data taken from ChEMBL document CHEMBL1201862, “PubChem BioAssay data set” (2004).
The campaign covered roughly 220,000 compounds. About 10 (0.005%) were called active. The calls are words filed in the database; no cut-off is given here. Shown is part of a subset that was picked to be rich in actives.

Experiment: compounds boosting herpes simplex virus growth – fold increase, host cell viability (AID 1956)
Assay type: functional

**Q.** For N#C/C(=C/c1ccc(N2CCOCC2)o1)C(=O)NC1CCCCC1, which Conc @ Max Fold Incr is on record?
**A.** Its Conc @ Max Fold Incr is 25 µM (active).
